Laboratory results from PubChem BioAssay.
Active and inactive are the calls of the source.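 How the source made its calls, unless noted: active means viability at or below 10% of carrier control in both of two separate runs; inconclusive means viability at or below 10% in only one of the two runs; inactive means the rest.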

Key:
[1] = SK-BR-3 cell growth inhibitors, pilot screen, 24 h, human (AID 572); details: SK-BR-3 viability, CellTiter-Glo luminescence, at 10 µM, stronger effect = lower value;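 further: compound exposure lasted between 18 and 24 h rather than exactly 24 h; 100% = carrier-treated control wells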
[2] = HUVEC growth inhibition – cell-based, human, primary screen (AID 575;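 active means viability at or below 30% in both replicate assays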;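 further: 100% = median of untreated cell wells with 0.1% DMSO on each plate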); details: HUVEC proliferation, CellTiter-Glo luminescence, 72 h; at 10 µM; stronger effect = lower value
[3] = reversal of MRP1-mediated doxorubicin resistance, pilot screen, H69AR cells, doxorubicin co-treatment (AID 601;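 active means viability loss from added drug above about 55%, and viability with drug at most 40%, in both replicates, limit read from the data, passing the limit was not always enough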); details: CellTiter-Glo, 72 h, at 10 µM; for differential viability (reversal): stronger effect = higher value
[4] = 384-well plate pilot, post-Golgi transport modulator project, inhibition of yeast transport mutant growth (AID 636; in the data active means inhibition above about 31%); details: absorbance 615 nm, about 18 h, stronger effect = higher value
[5] = growth suppression of yeast trafficking mutant, preliminary HTS, modulators of trafficking downstream of Golgi apparatus project, 1536-format plate, OD 615 nm (AID 637; in the data active means inhibition above about 30%); details: yeast transport mutant growth, absorbance 615 nm, 18 h; stronger effect = higher value
[6] = H69AR cells + 2 uM doxorubicin, measured here: viability with 2 uM doxorubicin, stronger effect = lower value
[7] = H69AR cells, compound alone cytotoxicity

SMILES | viability [1] | viability [2] | differential viability (reversal) ([3]; H69AR cells + 2 uM doxorubicin) | viability [3, 6] [%] | viability [3, 7] [%] | inhibition [4] | inhibition [5]
O=C(Nc1cccc(-c2nnc(-c3ccccc3)o2)c1)C1CCCCC1 | 88% (inactive) | 82.8% (inactive) | 0.7% (inactive) | 53.3 | 54 | -8.49% (inactive) | 3.55% (inactive)
O=C(Nc1ccc(-c2nc3ncccc3o2)cc1)c1ccc(Br)o1 | 97% (inactive) | 104% (inactive) | -4.05% (inactive) | 53.2 | 49.2 | -2.13% (inactive) | -0.36% (inactive)
CCOC(=O)N1CCN(CC(=O)Nc2cc(C)nn2-c2nc3ccccc3s2)CC1 | 74% (inactive) | 57% (inactive) | -1.56% (inactive) | 39.2 | 37.7 | -0.39% (inactive) | 2.46% (inactive)
COC(=O)C1=C(C)NC(C)=C(C(=O)OC)C1c1ccccc1[N+](=O)[O-] | 91% (inactive) | 46.7% (inactive) | 11.9% (inactive) | 2.41 | 14.3 | 1.04% (inactive) | -2.67% (inactive)
CCOC(=O)Nc1ccc2c(c1)N(C(=O)CCN1CCOCC1)c1ccccc1S2 | 78% (inactive) | 97% (inactive) | -11.3% (inactive) | 76 | 64.7 | -5.07% (inactive) | -2.55% (inactive)
CC(=O)O[C@]1(C(C)=O)CC[C@H]2[C@@H]3C=C(Cl)C4=CC(=O)CC[C@]4(C)[C@H]3CC[C@@]21C | 104% (inactive) | 93.2% (inactive) | -23.2% (inactive) | 54.4 | 31.2 | -1.3% (inactive) | -2.5% (inactive)
C=C(C)C1Cc2c(C)nn(-c3nc(C)cc(C)n3)c2C1 (stereo not drawn) | 105% (inactive) | 71.7% (inactive) | -21.4% (inactive) | 73.7 | 52.3 | -6.58% (inactive) | 13.4% (inactive)
O=C(c1cc2nc(-c3ccco3)cc(C(F)(F)F)n2n1)N1CCN(c2ccccn2)CC1 | 101% (inactive) | 66.5% (inactive) | -11.9% (inactive) | 66.1 | 54.3 | -3.2% (inactive) | 0.18% (inactive)
COc1cc2cc(C(c3nnnn3C3CCCC3)N3CCCCCC3)c(=O)[nH]c2cc1OC (stereo not drawn) | 114% (inactive) | 92.3% (inactive) | -0.62% (inactive) | 59.7 | 59.1 | -3.87% (inactive) | -2.91% (inactive)
COc1ccc2c(c1OC)C(=O)O[C@@H]2[C@H]1c2c(cc3c(c2OC)OCO3)CCN1C | 98% (inactive) | 80.8% (inactive) | -52.2% (inactive) | 84.1 | 31.9 | -6.36% (inactive) | -3.5% (inactive)
CCOC(=O)C1CCN(CC(=O)Nc2c(C(=O)OC)[nH]c3ccc(Cl)cc23)CC1 | 103% (inactive) | 65.5% (inactive) | 34.9% (inactive) | 23.5 | 58.4 | -4.4% (inactive) | 3.09% (inactive)
O=C(/C=C/c1ccccc1)c1ccccc1 | 107% (inactive) | 50.2% (inactive) | -2.5% (inactive) | 4.56 | 2.06 | 1.95% (inactive) | 0.67% (inactive)
CCN(CC)c1ccc2c(c1)CCCN2 | 86.5% (inactive) | 95.9% (inactive) | -13.2% (inactive) | 56.6 | 43.4 | -4.21% (inactive) | 1.64% (inactive)
COC(=O)c1[nH]c2ccc(C)cc2c1NC(=O)CN1CCCC(C)(C)C1 | 125% (inactive) | 77.6% (inactive) | -3% (inactive) | 42.2 | 39.1 | -5.87% (inactive) | 4.91% (inactive)
COC(=O)Nc1nc2ccc(C(=O)c3ccccc3)cc2[nH]1 | 109% (inactive) | 44.3% (inactive) | -47.3% (inactive) | 73.4 | 26.1 | 42.3% (active) | 90.2% (active)
CCCCc1oc2ccccc2c1C(=O)c1cc(I)c(OCCN(CC)CC)c(I)c1 | 91% (inactive) | 2.45% (active) | -11.1% (inactive) | 12.4 | 1.29 | 100% (active) | 100% (active)
CC(=O)O[C@@]12CO[C@@H]1C[C@H](O)[C@@]1(C)C(=O)[C@H](O)C3=C(C)[C@@H](OC(=O)[C@H](O)[C@@H](NC(=O)OC(C)(C)C)c4ccccc4)C[C@](O)([C@@H](OC(=O)c4ccccc4)[C@H]21)C3(C)C | 130% (inactive) | 40.7% (inactive) | -79.6% (inactive) | 98.8 | 19.2 | -4.03% (inactive) | -2.33% (inactive)
Oc1c(I)cc(Cl)c2cccnc12 | 84% (inactive) | 8.13% (active) | -10.4% (inactive) | 46.2 | 35.8 | 4.55% (inactive) | 8.83% (inactive)
COc1cc(C2Nc3cccc4cccc(c34)N2)cc(OC)c1O | 92.5% (inactive) | 57.5% (inactive) | -14.8% (inactive) | 70 | 55.2 | -0.92% (inactive) | -4.76% (inactive)
